Reference: PubChem BioAssay (Tox21)
Records with an inconclusive call do not appear. A call without a number means that no potency is given here. Active and inactive are the calls of the source. Unless noted, calls come from the whole dose curve.

Key:
[1] = qHTS assay to identify small molecule agonists of the sonic hedgehog signaling (Shh) pathway (AID 1259368);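 note: NIH/3T3-derived 3T3Gli1-Luc cells carrying a stable Gli1-driven firefly luciferase reporter; series mostly up to about 92 µM; nearly all actives have a fitted effect of over 15% in size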
In short: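 A Gli1 transcriptional response element controlled firefly luciferase in 3T3Gli1-Luc cells. Compounds and a positive control were added 4 hr after plating, and cells were incubated a further 24 hr at 37 C before luminescence detection.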

[2] = qHTS assay to identify small molecule antagonists of the sonic hedgehog signaling (Shh) pathway (AID 1259369); note: nearly all actives have a fitted effect of over 45% in size; note: potency is the fitted concentration of half-maximal effect
In short: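 For antagonist detection, the reporter line received test compounds together with conditioned medium, incubated 24hr at 37 C, 5% CO2, then luminescence was recorded following 30min room-temperature luciferase reagent incubation.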

[3] = target: Estrogen receptor beta (Homo sapiens) (UniProt Q92731); assay: qHTS assay to identify small molecule antagonists of the estrogen receptor beta (ER-beta) signaling pathway (AID 1259378; active = well fitted inhibition curve with a large enough effect in the signal ratio in the repeat runs, not every such curve was filed as active; the % refers to the signal ratio; note: potency is the fitted concentration of half-maximal effect)
Chain of Estrogen receptor beta (Homo sapiens) (Q92731 whole entry, looked up): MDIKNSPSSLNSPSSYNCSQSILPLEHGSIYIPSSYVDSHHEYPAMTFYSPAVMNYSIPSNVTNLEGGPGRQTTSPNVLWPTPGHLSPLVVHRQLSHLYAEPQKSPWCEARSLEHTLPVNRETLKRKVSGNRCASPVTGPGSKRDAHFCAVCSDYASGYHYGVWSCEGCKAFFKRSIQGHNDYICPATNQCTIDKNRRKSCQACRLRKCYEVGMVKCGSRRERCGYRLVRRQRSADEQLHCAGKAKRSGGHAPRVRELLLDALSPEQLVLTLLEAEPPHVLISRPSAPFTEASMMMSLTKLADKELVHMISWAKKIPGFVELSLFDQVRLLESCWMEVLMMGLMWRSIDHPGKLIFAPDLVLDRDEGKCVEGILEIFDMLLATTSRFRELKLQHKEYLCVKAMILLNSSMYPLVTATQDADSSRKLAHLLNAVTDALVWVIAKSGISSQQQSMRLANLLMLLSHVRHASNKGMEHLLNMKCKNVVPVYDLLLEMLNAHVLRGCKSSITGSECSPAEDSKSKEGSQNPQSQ
In short: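 ER-beta-UAS-bla HEK293T (GripTite) cells in 2% charcoal-stripped FBS medium were preincubated 6 hr at 37C, dosed with compound, then stimulated with 1 nM E2 (final) for 16 hr; beta-lactamase reporter read by B/G FRET fluorescence after 2 hr substrate loading.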

[4] = qHTS assay to identify small molecule agonists of the androgen receptor (AR) signaling pathway in the presence of an antagonist - cell viability counter screen (AID 1259379; active = well fitted curve in the direction sought with a large enough effect in the repeat runs; an effect the other way counts as inactive or inconclusive;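 note: MDA-kb2 human breast cancer cells carrying an MMTV luciferase reporter; series mostly up to about 92 µM; nearly all actives have a fitted effect of over 25% in size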)
In short: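 Seed MDA-kb2 at 3,000 cells/well; incubate 5 hr, 37C, 0% CO2. Add nilutamide to 3.0uM final, then pin compounds at 15 concentrations. Incubate 16 hr. Add CellTiter-Fluor at 15 hr, read fluorescence after 1 hr.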

[5] = qHTS assay to identify small molecule agonists of the estrogen receptor beta (ER-beta) signaling pathway - cell viability counter screen (AID 1259380; active = well fitted curve in the direction sought with a large enough effect in the repeat runs; an effect the other way counts as inactive or inconclusive; note: nearly all actives have a fitted effect of over 30% in size)
In short: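 CellTiter-Glo read, 30 min RT, same wells as bla assay; cells ER-beta-UAS-bla HEK293T; 16 hr compound, 37C; medium 2% charcoal-stripped FBS.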

[6] = target: Estrogen receptor (Homo sapiens) (UniProt P03372); assay: qHTS assay to identify small molecule agonists of the estrogen receptor alpha (ER-alpha) signaling pathway in the presence of an antagonist (AID 1259383); note: top concentration of the series differs between compounds; nearly all actives have a fitted effect of over 15% in size
Chain of Estrogen receptor (Homo sapiens) (P03372 whole entry, looked up): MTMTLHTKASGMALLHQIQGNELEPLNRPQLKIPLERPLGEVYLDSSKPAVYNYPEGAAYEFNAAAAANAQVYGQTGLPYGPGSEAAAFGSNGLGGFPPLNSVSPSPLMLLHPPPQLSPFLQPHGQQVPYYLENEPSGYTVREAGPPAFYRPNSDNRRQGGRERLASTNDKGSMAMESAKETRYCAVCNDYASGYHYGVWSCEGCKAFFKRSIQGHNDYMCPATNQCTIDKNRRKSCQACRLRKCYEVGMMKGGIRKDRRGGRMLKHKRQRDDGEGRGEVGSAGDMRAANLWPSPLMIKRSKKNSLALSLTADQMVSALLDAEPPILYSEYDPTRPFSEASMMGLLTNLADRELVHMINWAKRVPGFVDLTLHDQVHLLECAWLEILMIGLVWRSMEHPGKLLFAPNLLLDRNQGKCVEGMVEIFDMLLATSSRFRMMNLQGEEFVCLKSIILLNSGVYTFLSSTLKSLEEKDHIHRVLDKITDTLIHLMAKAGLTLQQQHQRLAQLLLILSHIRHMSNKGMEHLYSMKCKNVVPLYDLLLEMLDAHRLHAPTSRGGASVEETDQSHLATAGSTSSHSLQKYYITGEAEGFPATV
In short: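 Stably transfected VM7Luc4E2 reporter cells, kept 5 days in charcoal-stripped serum, received ICI-182,780 at 10.0nM final before compound addition. Following 22hr incubation at 37C and 5% CO2, luciferase signal was read by luminescence.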

[7] = qHTS assay to identify small molecule agonists of the estrogen receptor alpha (ER-alpha) signaling pathway in the presence of an antagonist - cell viability counter screen (AID 1259386; active = well fitted curve in the direction sought with a large enough effect in the repeat runs; an effect the other way counts as inactive or inconclusive;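 note: series mostly up to about 92 µM; cells exposed to compounds for 22 h at 37 °C before the viability read; nearly all actives have a fitted effect of over 30% in size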)
In short: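 Viability counter screen using VM7Luc4E2 (full-length ER-alpha, four ERE-luciferase). The cells were treated with compounds alongside ICI-182,780 10.0nM for 22hr, and live-cell protease fluorescence was quantified with CellTiter-Fluor.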

[8] = target: Progesterone receptor (Homo sapiens) (UniProt P06401); assay: qHTS assay to identify small molecule agonists of the progesterone receptor (PR) signaling pathway (AID 1346784); note: nearly all actives have a fitted effect of over 30% in size
Chain of Progesterone receptor (Homo sapiens) (P06401 whole entry, looked up): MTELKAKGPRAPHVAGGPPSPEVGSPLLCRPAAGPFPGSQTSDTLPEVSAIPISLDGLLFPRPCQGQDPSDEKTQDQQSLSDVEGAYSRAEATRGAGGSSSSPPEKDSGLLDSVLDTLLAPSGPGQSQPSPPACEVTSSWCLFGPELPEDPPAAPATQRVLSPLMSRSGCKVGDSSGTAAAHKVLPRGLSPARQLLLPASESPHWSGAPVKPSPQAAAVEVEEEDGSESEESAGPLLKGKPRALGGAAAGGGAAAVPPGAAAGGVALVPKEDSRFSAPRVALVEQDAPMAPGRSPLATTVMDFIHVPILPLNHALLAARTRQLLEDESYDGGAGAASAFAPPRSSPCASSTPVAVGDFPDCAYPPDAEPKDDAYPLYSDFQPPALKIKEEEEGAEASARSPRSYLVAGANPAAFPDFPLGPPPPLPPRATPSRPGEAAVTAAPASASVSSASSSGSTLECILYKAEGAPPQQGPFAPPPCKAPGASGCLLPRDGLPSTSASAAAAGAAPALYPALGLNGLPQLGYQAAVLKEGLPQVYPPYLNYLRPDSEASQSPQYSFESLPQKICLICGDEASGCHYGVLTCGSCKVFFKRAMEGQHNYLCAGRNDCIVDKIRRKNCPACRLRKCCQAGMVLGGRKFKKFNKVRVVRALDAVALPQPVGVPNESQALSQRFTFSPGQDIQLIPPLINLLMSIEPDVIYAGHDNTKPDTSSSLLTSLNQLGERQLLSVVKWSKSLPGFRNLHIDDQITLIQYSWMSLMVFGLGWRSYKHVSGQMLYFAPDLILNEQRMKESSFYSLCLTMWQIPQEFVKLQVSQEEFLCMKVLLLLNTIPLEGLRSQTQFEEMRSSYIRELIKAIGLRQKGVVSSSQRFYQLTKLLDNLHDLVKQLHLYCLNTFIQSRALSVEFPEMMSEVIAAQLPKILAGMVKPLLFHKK
In short: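 The screen uses PR-UAS-bla HEK 293T cells in charcoal-stripped serum (2%). Compounds are applied for 16 hr at 37C after a 6 hr pre-incubation, and reporter activity is detected with a FRET beta-lactamase substrate after 2 hr at room temperature.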

[9] = target: Progesterone receptor (Homo sapiens) (UniProt P06401); assay: qHTS assay to identify small molecule antagonists of the progesterone receptor (PR) signaling pathway (AID 1346795; active = well fitted inhibition curve with a large enough effect in the signal ratio in the repeat runs, not every such curve was filed as active; the % refers to the signal ratio)
In short: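 After 6 hr plating at 37C in 2% stripped-serum medium, PR-UAS-bla HEK293T cells got compounds, then 1 nM R5020. Sixteen hours later, LiveBLAzer substrate was applied for 2 hr at room temperature and fluorescence was recorded.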

[10] = qHTS assay to identify small molecule antagonists of the progesterone receptor (PR) signaling pathway - cell viability counter screen (AID 1346798; active = well fitted curve in the direction sought with a large enough effect in the repeat runs; an effect the other way counts as inactive or inconclusive; note: series mostly up to about 92 µM; nearly all actives have a fitted effect of over 50% in size)
In short: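 Viability was determined by ATP-based luminescence (CellTiter-Glo) in PR-UAS-bla HEK293T cells cultured in 2% charcoal-stripped serum and incubated 16 hr with compounds under R5020 stimulation.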

[11] = qHTS assay to identify small molecule agonists of the progesterone receptor (PR) signaling pathway - cell viability counter screen (AID 1346799); note: nearly all actives have a fitted effect of over 45% in size
In short: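 Viability was scored by ATP luminescence (CellTiter-Glo, 30 min, room temperature) in the same wells used for the reporter readout, after 16 hr compound exposure of PR-UAS-bla HEK293T cells.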

[12] = qHTS assay to identify small molecule antagonists of the TGF-beta/Smad signaling pathway - cell viability counter screen (AID 1346824; active = well fitted curve in the direction sought with a large enough effect in the repeat runs; an effect the other way counts as inactive or inconclusive; note: nearly all actives have a fitted effect of over 50% in size)
In short: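 SBE-bla HEK 293T cells were plated overnight at 37 C, then given compounds in DMSO plus TGF-beta1 (added as 0.25 ng/mL solution) for 5 hr. After the bla read, CellTiter-Glo was added to the same wells and luminescence read after 30 min at room temperature.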

[13] = qHTS assay to identify small molecule agonists of the TGF-beta/Smad signaling pathway - cell viability counter screen (AID 1346829; active = well fitted curve in the direction sought with a large enough effect in the repeat runs; an effect the other way counts as inactive or inconclusive; note: top concentration of the series differs between compounds; nearly all actives have a fitted effect of over 45% in size)
In short: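 Cytotoxicity counter screen: CellTiter-Glo luminescence (30 min, room temperature) measured in the SBE-bla HEK 293T reporter wells after 5 hr compound treatment at 37 C and the 2 hr substrate step.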

[14] = qHTS assay to identify small molecule agonists of the TGF-beta/Smad signaling pathway (AID 1346859; active = well fitted activation curve with a large enough effect in the signal ratio in the repeat runs, not every such curve was filed as active; the % refers to the signal ratio; note: series mostly up to about 77 µM)
In short: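 Dual-wavelength fluorescence (460/530 nm emission) quantified beta-lactamase expression under the Smad binding element in HEK 293T cells following 5 hr compound treatment at 37 C.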

[15] = target: Thyrotropin-releasing hormone receptor (Homo sapiens) (UniProt P34981); assay: qHTS assay to identify small molecule antagonists of the thyrotropin-releasing hormone receptor (TRHR) signaling pathway (AID 1346877; active = well fitted inhibition curve with a large enough effect in the repeat runs, not every such curve was filed as active; note: series mostly up to about 51 µM)
Chain of Thyrotropin-releasing hormone receptor (Homo sapiens) (P34981 whole entry, looked up): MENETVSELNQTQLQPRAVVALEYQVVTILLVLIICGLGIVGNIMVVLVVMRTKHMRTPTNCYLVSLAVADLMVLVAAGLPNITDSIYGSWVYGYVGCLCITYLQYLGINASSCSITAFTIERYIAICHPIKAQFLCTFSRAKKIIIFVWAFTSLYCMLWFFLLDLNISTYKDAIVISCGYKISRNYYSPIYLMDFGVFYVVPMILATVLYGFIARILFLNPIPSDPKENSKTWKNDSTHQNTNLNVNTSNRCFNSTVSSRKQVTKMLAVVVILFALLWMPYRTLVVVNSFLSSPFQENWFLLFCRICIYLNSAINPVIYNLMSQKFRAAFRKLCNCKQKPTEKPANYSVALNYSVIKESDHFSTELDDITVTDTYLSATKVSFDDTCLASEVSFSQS
In short: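 Following an 18 h incubation at 37 °C and a 2 h calcium dye load, TRHR-HEK293 cells were exposed to compound (5 min, room temperature) and challenged with TRH, 1 nM final.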

[16] = qHTS assay to identify small molecule antagonists of the estrogen receptor beta (ER-beta) signaling pathway - cell viability counter screen (AID 1259382; active = well fitted curve in the direction sought with a large enough effect in the repeat runs; an effect the other way counts as inactive or inconclusive; note: series mostly up to about 92 µM; nearly all actives have a fitted effect of over 55% in size)
In short: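 In this multiplexed counter screen, cells were seeded at 2,000 per well in medium with 2% charcoal-stripped FBS and incubated 6 hr before compound and 1nM final E2 were added. Sixteen hours later, ATP-based luminescence reported viability.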

[17] = qHTS assay to identify small molecule agonists or antagonists of the thyroid stimulating hormone receptor (TSHR) signaling pathway - wild type cell line counter screen (AID 1259384)
In short: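 Wild-type HEK293 cells were plated 18 h at 37 C/5% CO2, pin-dosed with compound plus Ro20-1724 medium, held 30 min at room temperature, then given cAMP-d2 and anti-cAMP-cryptate; fluorescence was read after 1 h. Fifteen concentrations, triplicate.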

[18] = target: Thyrotropin receptor (Homo sapiens) (UniProt P16473); assay: qHTS assay to identify small molecule antagonists of the thyroid stimulating hormone receptor (TSHR) signaling pathway (AID 1259385); note: nearly all actives have a fitted effect of over 20% in size; note: potency is the fitted concentration of half-maximal effect
Chain of Thyrotropin receptor (Homo sapiens) (P16473 whole entry, looked up): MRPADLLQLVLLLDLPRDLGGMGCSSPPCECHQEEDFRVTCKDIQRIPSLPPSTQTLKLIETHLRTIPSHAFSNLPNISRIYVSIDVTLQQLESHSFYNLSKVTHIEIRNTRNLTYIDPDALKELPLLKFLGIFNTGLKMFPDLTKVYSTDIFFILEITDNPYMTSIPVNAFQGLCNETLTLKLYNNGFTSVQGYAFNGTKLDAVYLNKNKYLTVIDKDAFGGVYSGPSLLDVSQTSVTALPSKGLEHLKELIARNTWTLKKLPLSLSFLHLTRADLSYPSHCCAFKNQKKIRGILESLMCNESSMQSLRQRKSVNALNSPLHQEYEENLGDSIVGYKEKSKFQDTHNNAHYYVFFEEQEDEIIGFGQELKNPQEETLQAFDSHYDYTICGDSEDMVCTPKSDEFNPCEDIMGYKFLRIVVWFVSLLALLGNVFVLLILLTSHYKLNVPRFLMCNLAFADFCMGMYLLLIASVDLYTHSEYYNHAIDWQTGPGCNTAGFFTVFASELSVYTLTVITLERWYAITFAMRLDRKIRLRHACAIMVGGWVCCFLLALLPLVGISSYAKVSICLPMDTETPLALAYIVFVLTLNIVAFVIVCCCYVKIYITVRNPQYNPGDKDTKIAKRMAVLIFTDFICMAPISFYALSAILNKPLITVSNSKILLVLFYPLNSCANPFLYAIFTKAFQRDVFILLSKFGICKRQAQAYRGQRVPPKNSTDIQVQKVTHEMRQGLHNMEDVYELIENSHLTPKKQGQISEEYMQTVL
In short: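 TSHR-HEK293 cells were plated and held 18 h at 37C/5% CO2, then given compound plus Ro20-1724 and stimulated with TSH at 1.5 ng/mL final. After 30 min at room temperature, cAMP was detected with cAMP-d2/anti-cAMP-cryptate (1 h) by fluorescence.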

[19] = target: Androgen receptor (Homo sapiens) (UniProt P10275); assay: qHTS assay to identify small molecule agonists of the androgen receptor (AR) signaling pathway in the presence of an antagonist (AID 1259381); note: nearly all actives have a fitted effect of over 15% in size
Chain of Androgen receptor (Homo sapiens) (P10275 whole entry, looked up): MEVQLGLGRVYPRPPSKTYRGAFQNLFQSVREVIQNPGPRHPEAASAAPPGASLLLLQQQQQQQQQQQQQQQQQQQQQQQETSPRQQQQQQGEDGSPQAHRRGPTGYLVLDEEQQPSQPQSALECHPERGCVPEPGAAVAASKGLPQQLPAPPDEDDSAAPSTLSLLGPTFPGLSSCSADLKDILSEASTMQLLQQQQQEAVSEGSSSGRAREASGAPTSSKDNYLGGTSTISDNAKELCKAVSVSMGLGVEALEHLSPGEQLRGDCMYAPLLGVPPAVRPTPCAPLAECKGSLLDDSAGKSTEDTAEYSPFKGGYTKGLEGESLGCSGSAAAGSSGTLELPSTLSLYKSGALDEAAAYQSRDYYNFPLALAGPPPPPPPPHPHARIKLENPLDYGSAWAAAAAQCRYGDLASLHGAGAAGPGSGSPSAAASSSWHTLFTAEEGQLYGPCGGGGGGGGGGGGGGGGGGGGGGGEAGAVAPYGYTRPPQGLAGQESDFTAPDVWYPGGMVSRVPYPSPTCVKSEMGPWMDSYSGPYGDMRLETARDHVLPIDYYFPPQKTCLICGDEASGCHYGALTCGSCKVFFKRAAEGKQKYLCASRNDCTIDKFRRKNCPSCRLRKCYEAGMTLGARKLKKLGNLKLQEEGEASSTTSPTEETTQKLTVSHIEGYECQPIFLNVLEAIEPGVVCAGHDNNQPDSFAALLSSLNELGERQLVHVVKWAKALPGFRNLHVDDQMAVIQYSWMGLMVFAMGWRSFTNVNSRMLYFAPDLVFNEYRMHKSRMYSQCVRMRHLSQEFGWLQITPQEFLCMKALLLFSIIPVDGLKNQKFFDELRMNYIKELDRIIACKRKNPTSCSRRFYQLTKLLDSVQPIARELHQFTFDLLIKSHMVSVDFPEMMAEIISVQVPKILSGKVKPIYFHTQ
In short: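 Test compounds at 15 concentrations were incubated for 16hr with MDA-kb2 reporter cells in presence of 3.0uM nilutamide (final). Signal: ONE-Glo luciferase luminescence.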

SMILES | Potency [1] | Potency [2] | Potency [3] | Potency [4] | Potency [5] | Potency [6] | outcome [7] | Potency [8] | Potency [9] | Potency [10] | Potency [11] | outcome [12] | outcome [13] | outcome [14] | outcome [15] | Potency [16] | outcome [17] | Potency [18] | Potency [19]
CCCCOCC(C)OCC(C)O (stereo not drawn) | inactive | inactive | inactive | inactive | inactive | inactive | inactive | inactive | inactive | inactive | inactive | inactive | inactive | inactive | inactive | – | – | – | –
c1ccc2cnncc2c1 | inactive | inactive | – | inactive | inactive | inactive | inactive | inactive | inactive | inactive | inactive | inactive | inactive | inactive | inactive | inactive | inactive | inactive | –
NC(=O)CCCCC1CCSS1 (stereo not drawn) | inactive | inactive | – | inactive | inactive | inactive | inactive | inactive | inactive | inactive | inactive | inactive | inactive | inactive | inactive | inactive | inactive | inactive | –
CCC(C(=O)NC(N)=O)c1ccccc1 (stereo not drawn) | inactive | inactive | inactive | inactive | inactive | inactive | inactive | inactive | inactive | inactive | inactive | – | inactive | inactive | inactive | – | inactive | inactive | –
CC(C)=CCC/C(C)=C/C(=O)O | inactive | inactive | – | inactive | inactive | inactive | inactive | inactive | inactive | inactive | inactive | inactive | inactive | inactive | inactive | inactive | – | – | –
CCCCCCCCN(C)CCCCCCCC | inactive | inactive | – | inactive | inactive | inactive | inactive | inactive | inactive | inactive | inactive | – | inactive | inactive | – | inactive | inactive | inactive | inactive
NS(=O)(=O)c1cc2c(cc1Cl)NC(CSCc1ccccc1)=NS2(=O)=O | inactive | inactive | – | inactive | inactive | inactive | inactive | inactive | inactive | inactive | inactive | – | inactive | inactive | inactive | inactive | inactive | inactive | –
COc1cc(O)cc(O)c1 | inactive | inactive | – | inactive | inactive | inactive | inactive | inactive | inactive | inactive | inactive | inactive | inactive | inactive | inactive | inactive | inactive | inactive | –
Cc1ccccc1C(=O)O | inactive | inactive | inactive | inactive | inactive | – | inactive | inactive | inactive | inactive | inactive | – | inactive | inactive | – | inactive | – | – | –
c1cc(CN2CCCCC2)cc(OCCCNc2nc3ccccc3s2)c1 | inactive | 4.73 µM (active) | 23.7 µM (active) | – | – | inactive | – | inactive | – | inactive | – | – | inactive | inactive | – | – | inactive | 29.8 µM (active) | –
Cc1ncc(CSSCc2cnc(C)c(O)c2CO)c(CO)c1O | inactive | inactive | – | inactive | inactive | inactive | inactive | inactive | inactive | inactive | inactive | – | inactive | inactive | inactive | inactive | inactive | inactive | inactive
COc1ccc2cc(C=O)ccc2c1 | inactive | inactive | inactive | inactive | – | inactive | inactive | inactive | – | inactive | inactive | inactive | inactive | inactive | inactive | inactive | inactive | inactive | inactive
O=c1[nH]c(=O)n([C@H]2O[C@H](CO)[C@@H](O)[C@@H]2O)cc1/C=C\Br | inactive | inactive | – | inactive | inactive | inactive | inactive | inactive | inactive | inactive | inactive | inactive | inactive | inactive | inactive | inactive | – | – | inactive
OC/C=C/c1ccccc1 | inactive | inactive | inactive | inactive | inactive | – | inactive | inactive | inactive | inactive | inactive | – | inactive | inactive | – | inactive | – | – | –
CC12CCC(CC1=O)C2(C)C (stereo not drawn) | inactive | inactive | inactive | inactive | – | inactive | – | inactive | inactive | inactive | inactive | – | inactive | inactive | inactive | inactive | inactive | inactive | –
Cc1cc(C)cc(OCC2CNC(=O)O2)c1 (stereo not drawn) | inactive | inactive | – | inactive | inactive | inactive | inactive | inactive | inactive | inactive | inactive | inactive | inactive | inactive | – | inactive | inactive | inactive | –
CCCCCCCCCCCCCCCCCC(=O)OCCCCCCCCCCCCCC(C)C | inactive | inactive | – | inactive | inactive | inactive | inactive | inactive | inactive | inactive | inactive | – | inactive | inactive | inactive | inactive | inactive | inactive | –
CC1(C)OC(=O)Nc2ccc(Br)cc21 | inactive | inactive | – | inactive | inactive | inactive | inactive | inactive | – | – | inactive | inactive | inactive | inactive | inactive | inactive | inactive | inactive | inactive
